# Source: PubChem BioAssay AID624273 (Broad Institute, 2012)
# About 230 (23%) of roughly 1,000 compounds were called active. About 1% were inconclusive and are not listed. The rule behind the calls is not given here. The list shows a part of the results. Measured potencies and affinities stand elsewhere.
# Biological target: Long-chain-fatty-acid--AMP ligase FadD28 (Mycobacterium tuberculosis (strain ATCC 25618 / H37Rv)) (UniProt P9WQ59)
# Assay: inhibitors of FadD28 bisubstrate probe binding, dose response, biochemical, fluorescence polarization, cherry-pick (AID 624273)
# Conditions: series mostly up to 50 µM
# Sequence of Long-chain-fatty-acid--AMP ligase FadD28 (Mycobacterium tuberculosis (strain ATCC 25618 / H37Rv)) (P9WQ59 whole entry, looked up): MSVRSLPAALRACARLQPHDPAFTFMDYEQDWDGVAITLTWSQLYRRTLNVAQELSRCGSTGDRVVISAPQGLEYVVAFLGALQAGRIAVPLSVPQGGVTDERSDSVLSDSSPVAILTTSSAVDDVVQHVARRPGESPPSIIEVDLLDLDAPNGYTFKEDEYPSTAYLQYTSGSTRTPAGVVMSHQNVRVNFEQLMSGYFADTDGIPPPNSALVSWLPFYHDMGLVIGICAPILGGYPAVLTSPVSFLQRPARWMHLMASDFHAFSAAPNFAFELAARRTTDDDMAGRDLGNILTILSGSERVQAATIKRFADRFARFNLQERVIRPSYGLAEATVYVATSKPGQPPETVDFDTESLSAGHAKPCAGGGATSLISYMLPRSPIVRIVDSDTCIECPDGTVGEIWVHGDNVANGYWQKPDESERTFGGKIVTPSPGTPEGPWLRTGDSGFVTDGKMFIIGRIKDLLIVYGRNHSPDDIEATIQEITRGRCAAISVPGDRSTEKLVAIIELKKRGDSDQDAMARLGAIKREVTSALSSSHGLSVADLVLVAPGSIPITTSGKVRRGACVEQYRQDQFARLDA
row,SMILES,outcome
1,O=C(NCC(c1cccs1)N1CCOCC1)c1cc2ccccc2oc1=O (stereo not drawn),inactive
2,O=c1c2c3c(sc2nc2n1CCC2)CCCC3,inactive
3,CCc1cccc2c(C(=O)CN3C(=O)NC(C)(c4cccc5ccccc45)C3=O)c[nH]c12 (stereo not drawn),inactive
4,CC(C)C(NC(=O)c1ccc2c(c1)OCO2)C(=O)N/N=C/c1cccs1 (stereo not drawn),inactive
5,NC(Cc1ccc(C(F)(F)F)cc1)c1csc(NC(=O)Nc2ccccc2)n1 (stereo not drawn),inactive
6,CN=c1scc(-c2ccco2)n1/N=C/c1ccc(O)c(O)c1,inactive
7,Oc1ccc(/C=N/N(Cc2ccccc2)c2ccccc2)c(O)c1O,inactive
8,Oc1ccccc1/C=N/n1c2ccccc2c2ccccc21,inactive
9,CCN=c1scc(-c2ccco2)n1/N=C/c1ccc(OC)c(O)c1,inactive
10,CCOC(=O)c1c(-c2ccc(C)s2)csc1NC(=O)c1cccs1,inactive
11,CCOc1ccccc1NC(=O)CSc1nnc(-c2ccncc2)o1,inactive
12,CCOc1ccc(C(=O)Nc2cc(-c3nc4ccccc4[nH]3)ccc2C)cc1[N+](=O)[O-],inactive
13,CC(C)NCC(=O)Nc1c2c(nc3ccccc13)CCC2,inactive
14,O=c1[nH]nc(-c2ccccc2)cc1-c1ccccc1,inactive
15,COc1ccccc1CN1CCCC(C(=O)N2CCCCC2)C1 (stereo not drawn),inactive
16,COc1cccc(/C=N/Nc2nc(C)cc(=O)[nH]2)c1OC,inactive
17,CCOC(=O)C1=C(C)NC(C)=C(C(=O)OCC)C1c1sccc1C,inactive
18,CCOc1ccc(-n2c(=O)c3sccc3n(CC(=O)Nc3cccc(OC)c3)c2=O)cc1,inactive
19,COc1cccc(CN(C)C(=S)Nc2ccc(C)c(C)c2)c1,inactive
20,O=C(Nc1cccc(F)c1)NC1CCCCCCC1,inactive
21,Nc1ccc(NC(=O)NC2CCCCC2)cc1[N+](=O)[O-],inactive
22,N=c1n(Cc2ccccc2)c2ccccc2n1CC(O)c1ccco1 (stereo not drawn),inactive
23,CC(=O)Nc1ccc(OC(F)(F)C(F)F)c(NC(C)=O)c1,inactive
24,CCn1ncc(NC(=S)NCCc2ccccc2)c1C(N)=O,inactive
25,CC(C)CC(=O)Nc1nnc(S(=O)(=O)N(C)c2ccc(Cl)cc2)s1,inactive
26,COc1ccc(/C=N/n2c(SC)nnc(C(C)(C)C)c2=O)cc1OC,inactive

row,SMILES,outcome
1,COc1ccc(/C=N/NC(=O)CN(C2=NS(=O)(=O)c3ccccc32)c2ccccc2)cc1OC,inactive
2,c1ccc(-c2nnc(N3CCCC3)nc2-c2ccccc2)cc1,inactive
3,CC(O)(c1cccnc1)c1nc(-c2cccc(C(F)(F)F)c2)cs1 (stereo not drawn),inactive
4,COc1ccc(CC(=O)Nc2nnc(SCc3ccccc3)s2)cc1S(=O)(=O)N1CCOCC1,inactive
5,O=C(COC(=O)c1ccc(Cl)c(S(=O)(=O)N2CCCCCC2)c1)Nc1ccccc1,inactive
6,COc1ccc(CCNC(=O)c2ccc(Cl)c(S(=O)(=O)N(C)c3ccccc3)c2)cc1,inactive
7,CCN(CC)S(=O)(=O)c1cccc(C(=O)NCCCN2CCOCC2)c1,inactive
8,O=C(NCCc1c[nH]c2ccccc12)/C(=C/c1ccco1)NC(=O)c1ccco1,inactive
9,Cc1ccc(C(=O)OCC(=O)c2ccc(Br)cc2)cc1S(=O)(=O)N1CCOCC1,inactive
10,Cc1oc(/C=N/NS(=O)(=O)c2ccccc2)cc1Br,inactive
11,Cc1sc(-n2c(C)cc(/C=C3\SC(=S)NC3=O)c2C)c(C#N)c1C,inactive
12,O=C1C2ON(c3ccccc3)C(c3ccccn3)C2C(=O)N1c1ccc(Br)cc1 (stereo not drawn),inactive
13,Cn1nnnc1NCc1cccc(Cl)c1,inactive
14,Cc1nnc(NC(=O)c2sc3nc(-c4cccs4)cc(C(F)(F)F)c3c2N)s1,inactive
15,COc1ccccc1NC(=O)CSCC(=O)N1c2ccccc2CCc2ccccc21,inactive
16,O=C(Cn1cnc2c(oc3nc4c(cc32)CCCC4)c1=O)Nc1cccc(Cl)c1,inactive
17,N#Cc1ccccc1NC(=O)c1cc(=O)c2ccccc2o1,inactive
18,NC(Cc1ccc(Cl)cc1)c1csc(NC(=O)Nc2ccccc2)n1 (stereo not drawn),inactive
19,Nc1ccc(C(CC(=O)O)n2cccc2)cc1 (stereo not drawn),inactive
20,Cc1ccc(Cn2nnc3c(=O)[nH]c(C4CCN(S(=O)(=O)Cc5ccccc5)CC4)nc32)cc1,inactive
21,COc1cc(/C=C2/C(=O)NN(c3cccc(Cl)c3)C2=O)cc(OC)c1O,inactive
22,COc1cc(/C=C2/C(=O)NN(c3ccc(Cl)cc3)C2=O)ccc1OC(=O)c1ccco1,inactive
23,Cc1ccc(OCC(=O)NCCS(=O)(=O)N2CCN(c3ccccc3)CC2)cc1,inactive
24,COc1ccc(S(=O)(=O)N2CCCCC2)cc1NC(=O)CN1CCN(C(C)=O)CC1,inactive
25,Cc1cccc(NC(=O)c2cccc(S(=O)(=O)N3CCc4ccccc4C3)c2)n1,inactive
26,CCC(=O)c1ccc(OCC(=O)Nc2cccc(S(=O)(=O)N3CCCCCC3)c2)cc1,inactive

row,SMILES,outcome
1,CCc1cccc(NC(=O)Cn2c(=O)oc3cc(S(=O)(=O)N4CCOCC4)ccc32)c1,inactive
2,CN(CC(=O)N1CCc2ccccc21)S(=O)(=O)c1cccc2cccnc12,inactive
3,Cc1ccc(S(=O)(=O)N(C)C)cc1NC(=O)C(C)[N+]12CCN(CC1)CC2 (stereo not drawn),inactive
4,CC1CCCN(Cc2c(O)ccc3c(=O)c(-c4nc5ccccc5s4)c(N)oc23)C1 (stereo not drawn),inactive
5,CN1C(=O)C2C=CC1C1C(=O)N(c3ccccc3)C(=O)C21 (stereo not drawn),inactive
6,Cc1ccc(S(=O)(=O)N(C)C)cc1NC(=O)CSc1nnnn1-c1ccc(O)cc1,inactive
7,CC1(C)Cc2nc3oc4c(NCc5ccccc5)ncnc4c3cc2CO1,inactive
8,CCN=c1scc(C)n1/N=C/c1cc(Br)c(O)c(Br)c1,inactive
9,O=C(CSc1ccc(Br)c2cccc(Cl)c12)Nc1ccc(S(=O)(=O)Nc2nccs2)cc1,inactive
10,O=C(CSc1ncn[nH]1)Nc1ccc(S(=O)(=O)Nc2ncccn2)cc1,inactive
11,COc1ccccc1[C@@H]1C(c2cccc(C)c2)=NN(c2ccccc2)[C@H]1C(=O)N1CCOC1=O,inactive
12,COc1ccccc1COC(=O)c1cccc(S(=O)(=O)N2CCCC2)c1,inactive
13,O=c1cc(CN2CCc3ccccc32)c2ccc(O)cc2o1,inactive
14,O=C(O)Cc1ccc2c(c1)N(S(=O)(=O)c1cccs1)CC(C(=O)O)O2 (stereo not drawn),inactive
15,OCCN1CCN(c2ncnc3c2ncn3[C@H]2CN(Cc3ccncc3)C[C@@H](CO)O2)CC1,inactive
16,COc1ccc(CCNC(=O)CN(c2ccc(C)cc2)S(=O)(=O)c2c(C)noc2C)cc1OC,inactive
17,Nc1ccc2c(c1)[nH]c(=O)c1cc(N)ccc12,inactive
18,NS(=O)(=O)c1cccc(NS(=O)(=O)c2ccc(/C=C/C(=O)OCC(=O)c3ccccc3)cc2)c1,inactive
19,O=[N+]([O-])c1cc(S(=O)(=O)Nc2cccc(C(F)(F)F)c2)ccc1-n1nnc2ccccc21,inactive
20,COc1ccccc1NS(=O)(=O)c1cccc(NC(=O)Nc2cccc(Cl)c2)c1,inactive
21,CC(=O)Nc1ccc(S(=O)(=O)NC2=C(N3CCN(c4ccc(F)cc4)CC3)C(=O)c3ccccc3C2=O)cc1,inactive
22,Cc1cc(NS(=O)(=O)c2ccc(NC(=O)Cc3ccccc3)cc2)nc(C)n1,inactive
23,O=C1C(Cl)=C(NCCN2CCOCC2)C(=O)c2ccccc21,inactive
24,O=C(NN=C1CCCC1)c1cc(Cl)cc(Cl)c1O,inactive
25,N#Cc1cc2c(nc1SCc1ccc(Cl)nc1)CCCCC2,inactive
26,Cc1ccc2oc(C(=O)N3CCCCCC3)c(C)c2c1,inactive

row,SMILES,outcome
1,O=C(CSc1ccccn1)N1CCN(S(=O)(=O)c2ccc(Cl)cc2)CC1,inactive
2,Cc1ccnc(NC(=O)CCC(=O)N(CC(=O)NCC2CCCO2)Cc2ccc(F)cc2)c1 (stereo not drawn),inactive
3,Cc1cc[n+](CC(=O)c2cc3ccccc3oc2=O)cc1,inactive
4,O=C1NC(=O)N(Cc2ccc(F)cc2)C(=O)/C1=C\c1ccoc1,inactive
5,COc1ccc(C(=O)N/N=C2\SCC(=O)N2Cc2ccc3c(c2)OCO3)c(OC)c1,inactive
6,CCNC(=S)N1CCN(CC(=O)Nc2ccc(Br)cc2)CC1,inactive
7,Nc1ccccc1/C=N\N=C/c1ccccc1N,inactive
8,COc1ccc(CCNC(=O)CCNC(=O)N2CC(=O)Nc3ccccc32)cc1,inactive
9,CN(C)C1(c2nnnn2-c2ccc(Cl)cc2)CCCCC1,inactive
10,O=C(c1[nH]c(C(F)(F)F)nc1-c1ccccc1)N1CCN(c2ccccn2)CC1,inactive
11,N#Cc1c(C#N)c(-c2ccccc2)n(-c2ccc(C(=O)O)cc2)c1N,inactive
12,CC(=O)Nc1ccc(/C=N\NC(=O)CNS(=O)(=O)c2ccc([N+](=O)[O-])cc2)cc1,inactive
13,COc1ccc(/C=C/C(=O)N2CC(C)OC(C)C2)cc1OC (stereo not drawn),inactive
14,COC(=O)CSc1nnc(CNC(=O)c2cc(OC)cc(OC)c2)n1-c1ccc(F)cc1,inactive
15,O=c1[nH]c(=S)[nH]c2c1C(c1ccc(Br)cc1)c1c([nH]c(=S)[nH]c1=O)O2,inactive
16,O=C(OCC(=O)N1CCCC1)c1cccs1,inactive
17,O=C1NCCN(C(=O)CCc2nnc(-c3ccsc3)o2)C1c1ccc(F)cc1 (stereo not drawn),inactive
18,COc1ccc(C2(CNC(=O)c3ccc(OC)c([N+](=O)[O-])c3)CCCCC2)cc1OC,inactive
19,Cc1ccc(-c2nn(-c3ccccc3)cc2/C=C2\SC(=S)N(CCCCCC(=O)O)C2=O)o1,inactive
20,O=C(O)CCCN1C(=O)/C(=C/c2ccc(-c3nc4ccccc4s3)o2)SC1=S,inactive
21,CC1(c2ccc(OC(F)F)cc2)NC(=O)N(CC(=O)Nc2ccc3[nH]c(=O)[nH]c3c2)C1=O (stereo not drawn),inactive
22,CC(C)CNC(=O)c1cc(S(=O)(=O)N2CCOCC2)ccc1N1CCCC1,inactive
23,Cc1ccc(NS(=O)(=O)c2ccc(NC(=O)CN(c3cc([N+](=O)[O-])ccc3C)S(C)(=O)=O)cc2)c(C)c1,inactive
24,Cc1ccccc1-c1cc2nc(NCc3ccccc3)n(C)c(=O)c2s1,inactive
25,COC(=O)Cc1cc(=O)n(-c2nc3ccccc3s2)[nH]1,inactive
